A short description of assay [1]: qHTS assay to identify small molecule antagonists of the thyroid receptor (TR) signaling pathway - cell viability counter screen (AID 743064). Note: nearly all actives have a fitted effect of over 50% in size. Note: potency is the fitted concentration of half-maximal effect. The method in brief:
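Compounds were tested on GH3.TRE-Luc cells in the presence of T3 at 1 nM final. Following 23.5 h at 37 °C, cell viability was quantified by CellTiter-Fluor.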

The nature of assay [2]: qHTS assay to identify small molecule antagonists of the thyroid receptor (TR) signaling pathway (AID 743065). Note: series mostly up to about 70 µM; nearly all actives have a fitted effect of over 55% in size. The method in brief: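 Antagonism measured as loss of luciferase signal in GH3 cells stably carrying a TRE-luciferase reporter, co-treated with compound and T3 (1 nM final) for 23.5 h at 37 C. Viability was read in the same well by CellTiter-Fluor.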
For assay [3], the system named is thyroid hormone receptor (rat, GH3 cells). As to the kind of experiment: qHTS assay to identify small molecule agonists of the thyroid receptor (TR) signaling pathway (AID 743066; calls by dose curve).
Assay [4] can be described thus: qHTS assay to identify small molecule antagonists of the estrogen receptor alpha (ER-alpha) signaling pathway - cell viability counter screen (AID 743074; calls by dose curve;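 note: HEK293 cells carrying ER-alpha-UAS-bla reporter stimulated with 17beta-estradiol; nearly all actives have a fitted effect of over 45% in size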).
Assay [5] concerns the target Estrogen receptor (Homo sapiens) (UniProt P03372). As to the kind of experiment: qHTS assay to identify small molecule agonists of the estrogen receptor alpha (ER-alpha) signaling pathway (AID 743075; calls by dose curve).
Assay [6] has the same target. As to the kind of experiment: qHTS assay to identify small molecule agonists of the estrogen receptor alpha (ER-alpha) signaling pathway using the BG1 cell line (AID 743079). Note: nearly all actives have a fitted effect of over 20% in size. Note: potency is the fitted concentration of half-maximal effect.
Assay [7] can be described thus: qHTS assay to identify small molecule antagonists of the estrogen receptor alpha (ER-alpha) signaling pathway using the BG1 cell line (AID 743080; calls by dose curve;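 note: BG1 cells stimulated with 17beta-estradiol alongside compound; series mostly up to about 70 µM; nearly all actives have a fitted effect of over 25% in size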). The gist of the method: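 Endogenous full-length ER-alpha in BG1-Luc-4E2 cells drives a stably integrated 4×ERE luciferase gene; compounds were tested against 17beta-estradiol over 21.5 h, with luminescence and multiplexed viability fluorescence recorded.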

A short description of assay [8]: qHTS assay to identify small molecule antagonists of the estrogen receptor alpha (ER-alpha) signaling pathway using the BG1 cell line - cell viability counter screen (AID 743081).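 Note: compound given together with 17beta-estradiol as the ER stimulus; series mostly up to about 70 µM; nearly all actives have a fitted effect of over 45% in size.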
A further assay deals with Aromatase (Homo sapiens) (UniProt P11511). As to the kind of experiment: qHTS assay to identify aromatase inhibitors (AID 743083). Note: series mostly up to about 70 µM; nearly all actives have a fitted effect of over 55% in size.
The nature of assay [9]: qHTS assay to identify aromatase inhibitors - cell viability counter screen (AID 743084).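 Note: cells stimulated with testosterone during compound exposure; nearly all actives have a fitted effect of over 55% in size.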
Assay [10] in a line: qHTS assay to identify small molecule that activate the aryl hydrocarbon receptor (AhR) signaling pathway - cell viability counter screen (AID 743086). Note: nearly all actives have a fitted effect of over 45% in size. Note: potency is the fitted concentration of half-maximal effect. The method in brief:
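Cytotoxicity counter screen: CellTiter-Fluor signal (30 min, 37 C) in 4000 HepG2 cells/well carrying the DRE-luciferase reporter, following 24 h compound exposure at 37 C.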

For assay [11], the target named is Peroxisome proliferator-activated receptor gamma (Homo sapiens) (UniProt P37231). As to the kind of experiment: qHTS assay to identify small molecule agonists of the peroxisome proliferator-activated receptor gamma (PPARg) signaling pathway (AID 743094; active = well fitted activation curve with a large enough effect in the signal ratio in the repeat runs, not every such curve was filed as active; the % refers to the signal ratio). The gist of the method:
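GeneBLAzer PPARg UAS-bla HEK293H cells carrying a stably integrated beta-lactamase reporter were pre-incubated 5 h at 37C, then exposed to compounds in DMSO for 17 h at 37C; LiveBLAzer B/G FRET substrate was added for 1 h at room temperature and fluorescence read.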

The nature of assay [12]: qHTS assay to identify small molecule antagonists of the peroxisome proliferator-activated receptor gamma (PPARg) signaling pathway - cell viability counter screen (AID 743194). Note: nearly all actives have a fitted effect of over 55% in size. The conditions noted are these: Potency: co-treated with 50 nM rosiglitazone. The method in brief: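 Viability was measured as CellTiter-Glo luminescence in GeneBLAzer PPARg UAS-bla HEK293H cells. These cells had been exposed 17 h at 37 C to compounds together with rosiglitazone at 50 nM final, with the beta-lactamase readout taken in the same wells.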

The nature of assay [13]: qHTS assay for small molecule agonists of the antioxidant response element (ARE) signaling pathway - cell viability counter screen (AID 743203; calls by dose curve; note: nearly all actives have a fitted effect of over 55% in size). The method in brief: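 CellSensor ARE-bla HepG2 cells, 2,000 per well, rested 5 hrs at 37C/5% CO2, then exposed to compound in DMSO for 16 hrs; viability read as CellTiter-Glo luminescence after 30 min at room temperature, in the reporter wells.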

The nature of assay [14]: qHTS assay for small molecule activators of the heat shock response signaling pathway - cell viability counter screen (AID 743209). Note: nearly all actives have a fitted effect of over 50% in size. The gist of the method:
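CellSensor HSE-bla HeLa cells, plated overnight at 37 C/5% CO2, were exposed to compounds in DMSO for 5 h at 37 C. Viability was then read in the same wells by CellTiter-Glo luminescence after 30 min at room temperature.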

Assay [15] in a line: qHTS assay for small molecule activators of the heat shock response signaling pathway (AID 743210; active = well fitted activation curve with a large enough effect in the signal ratio in the repeat runs, with a control signal flat, not every such curve was filed as active; the % refers to the signal ratio;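 note: HeLa cells with beta-lactamase reporter driven by heat shock elements; series mostly up to about 63 µM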). The gist of the method:
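In HSE-bla HeLa cells, 5 h compound incubation (37 C) precedes addition of LiveBLAzer B/G substrate; after 2.5 h at room temperature, fluorescence intensity indicates reporter induction.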

Assay [16] has as its target Estrogen receptor (Homo sapiens) (UniProt P03372). As to the kind of experiment: qHTS assay to identify small molecule antagonists of the estrogen receptor alpha (ER-alpha) signaling pathway (AID 743069; active = well fitted curve in the direction sought with a large enough effect in the signal ratio in the repeat runs, not every such curve was filed as active; the % refers to the signal ratio). The gist of the method: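 Compound effects are measured against 17beta-estradiol stimulation in HEK293 cells with a UAS-controlled beta-lactamase reporter for ER-alpha. Exposure lasts 18 hr at 37C; LiveBLAzer B/G FRET substrate follows for 2 hr at room temperature.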

Assay [17] addresses Aryl hydrocarbon receptor (Homo sapiens) (UniProt P35869). As to the kind of experiment: qHTS assay to identify small molecule that activate the aryl hydrocarbon receptor (AhR) signaling pathway (AID 743085).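 Note: HG2L7.5c1 human HepG2 liver cells with stably integrated DRE-driven firefly reporter; series mostly up to about 70 µM; nearly all actives have a fitted effect of over 15% in size.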 The method in brief:
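24 h compound exposure, 37C, HepG2-derived HG2L7.5c1 cells with DRE-responsive luciferase. Readouts: fluorescence viability, then luminescence at room temperature after 30 min.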

Assay [18] in a line: qHTS assay for small molecule agonists of the antioxidant response element (ARE) signaling pathway (AID 743202; active = well fitted activation curve with a large enough effect in the signal ratio in the repeat runs, not every such curve was filed as active; the % refers to the signal ratio). The method in brief: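 An ARE-responsive beta-lactamase gene stably integrated in HepG2 cells serves as reporter. After 5 h plating and 16 h compound incubation at 37 C, fluorescence of the B/G FRET substrate was measured.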
Assay [19] has as its target Peroxisome proliferator-activated receptor gamma (Homo sapiens) (UniProt P37231). Briefly: qHTS assay to identify small molecule antagonists of the peroxisome proliferator-activated receptor gamma (PPARg) signaling pathway (AID 743191; calls by dose curve; note: series mostly up to about 63 µM; nearly all actives have a fitted effect of over 30% in size). The method in brief: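 Beta-lactamase reporter under UAS control in HEK293H PPARg-bla cells; compound treatment 17 h at 37C. Read-out: fluorescence intensity after 1 h room-temperature incubation with LiveBLAzer B/G FRET substrate.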

The record followed here is PubChem BioAssay (Tox21).

Structures are written as SMILES. Results filed as inconclusive are left out. Activity calls are given as the source filed them. Unless noted, calls come from the whole dose curve; as a rule, active = well fitted curve in the direction sought with a large enough effect in the repeat runs; inconclusive = weak or mixed curves; inactive = no such curve, though single readings can be large; an effect the other way counts as inactive or inconclusive.

Sequence of Aryl hydrocarbon receptor (Homo sapiens) (P35869 whole entry, looked up): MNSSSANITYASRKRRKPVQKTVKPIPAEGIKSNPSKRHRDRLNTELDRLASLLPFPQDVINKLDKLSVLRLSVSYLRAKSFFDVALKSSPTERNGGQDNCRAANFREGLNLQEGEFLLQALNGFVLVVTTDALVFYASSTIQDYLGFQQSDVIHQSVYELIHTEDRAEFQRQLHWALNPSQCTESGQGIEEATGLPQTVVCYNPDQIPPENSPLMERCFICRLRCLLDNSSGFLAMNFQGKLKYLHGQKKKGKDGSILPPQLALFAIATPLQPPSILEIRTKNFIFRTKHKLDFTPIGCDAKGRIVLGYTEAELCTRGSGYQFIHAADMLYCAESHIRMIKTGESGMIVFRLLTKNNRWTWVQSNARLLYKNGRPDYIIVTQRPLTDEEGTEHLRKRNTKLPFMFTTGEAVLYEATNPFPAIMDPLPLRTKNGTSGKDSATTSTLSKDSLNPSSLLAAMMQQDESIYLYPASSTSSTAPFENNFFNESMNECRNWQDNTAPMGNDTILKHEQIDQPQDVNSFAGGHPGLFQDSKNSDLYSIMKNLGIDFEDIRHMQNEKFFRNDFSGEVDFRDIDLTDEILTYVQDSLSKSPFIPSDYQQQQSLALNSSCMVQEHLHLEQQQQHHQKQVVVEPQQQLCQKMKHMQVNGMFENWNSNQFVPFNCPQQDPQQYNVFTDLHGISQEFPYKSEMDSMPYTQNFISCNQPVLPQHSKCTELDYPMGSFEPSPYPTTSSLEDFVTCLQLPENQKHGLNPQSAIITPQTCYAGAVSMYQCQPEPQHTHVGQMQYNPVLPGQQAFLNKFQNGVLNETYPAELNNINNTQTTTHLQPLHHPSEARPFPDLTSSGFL
Sequence of Estrogen receptor (Homo sapiens) (P03372 whole entry, looked up): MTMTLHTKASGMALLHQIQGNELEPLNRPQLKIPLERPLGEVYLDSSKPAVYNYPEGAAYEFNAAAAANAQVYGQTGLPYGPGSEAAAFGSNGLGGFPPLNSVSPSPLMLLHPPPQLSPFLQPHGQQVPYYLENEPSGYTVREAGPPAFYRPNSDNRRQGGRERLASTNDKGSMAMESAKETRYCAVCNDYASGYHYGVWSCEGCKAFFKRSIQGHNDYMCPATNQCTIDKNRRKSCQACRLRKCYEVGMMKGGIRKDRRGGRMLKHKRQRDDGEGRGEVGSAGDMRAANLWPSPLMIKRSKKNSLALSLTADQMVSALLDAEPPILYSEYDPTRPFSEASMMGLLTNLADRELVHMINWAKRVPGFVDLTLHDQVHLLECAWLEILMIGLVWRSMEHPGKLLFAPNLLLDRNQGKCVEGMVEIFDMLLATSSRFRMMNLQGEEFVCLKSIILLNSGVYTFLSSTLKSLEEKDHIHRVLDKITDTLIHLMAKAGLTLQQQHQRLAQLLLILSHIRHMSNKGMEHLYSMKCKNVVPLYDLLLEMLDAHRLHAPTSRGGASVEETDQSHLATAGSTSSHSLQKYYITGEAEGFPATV
Sequence of Peroxisome proliferator-activated receptor gamma (Homo sapiens) (P37231 whole entry, looked up): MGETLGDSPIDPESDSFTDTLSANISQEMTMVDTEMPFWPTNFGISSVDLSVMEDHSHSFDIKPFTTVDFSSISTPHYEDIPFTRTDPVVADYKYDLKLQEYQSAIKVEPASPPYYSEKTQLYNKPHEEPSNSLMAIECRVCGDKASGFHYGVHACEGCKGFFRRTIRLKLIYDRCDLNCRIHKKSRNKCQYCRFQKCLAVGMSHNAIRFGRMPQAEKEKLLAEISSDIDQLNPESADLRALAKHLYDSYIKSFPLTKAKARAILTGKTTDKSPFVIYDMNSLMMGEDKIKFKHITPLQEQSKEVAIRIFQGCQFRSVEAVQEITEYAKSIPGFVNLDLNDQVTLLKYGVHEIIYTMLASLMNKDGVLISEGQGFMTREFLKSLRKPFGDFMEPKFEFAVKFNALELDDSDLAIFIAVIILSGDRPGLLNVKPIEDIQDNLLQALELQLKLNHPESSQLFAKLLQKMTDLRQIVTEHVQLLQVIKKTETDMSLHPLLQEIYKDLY
Sequence of Aromatase (Homo sapiens) (P11511 whole entry, looked up): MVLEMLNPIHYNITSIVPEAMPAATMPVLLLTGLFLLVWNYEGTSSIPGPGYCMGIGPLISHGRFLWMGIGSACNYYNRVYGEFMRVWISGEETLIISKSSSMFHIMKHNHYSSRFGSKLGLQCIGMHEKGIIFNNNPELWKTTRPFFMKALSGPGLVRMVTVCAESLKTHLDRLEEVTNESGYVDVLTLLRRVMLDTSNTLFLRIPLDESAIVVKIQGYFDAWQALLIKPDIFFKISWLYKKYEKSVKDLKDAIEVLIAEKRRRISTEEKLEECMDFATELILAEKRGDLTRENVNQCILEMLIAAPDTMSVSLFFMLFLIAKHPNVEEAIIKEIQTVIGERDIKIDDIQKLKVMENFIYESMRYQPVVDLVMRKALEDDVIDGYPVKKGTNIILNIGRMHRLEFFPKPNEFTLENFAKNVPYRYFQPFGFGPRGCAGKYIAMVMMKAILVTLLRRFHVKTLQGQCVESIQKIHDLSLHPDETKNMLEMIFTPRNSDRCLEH

Regarding `O=[N+]([O-])c1cc(Cl)c(Cl)cc1Cl`, the Potency entry in [1], in assay [2], in assay [3], in assay [4], in assay [5] and in assay [6] was “inactive” in each case. For the same molecule, the Potency entry (in assay [7]; in [8]; in the assay with Aromatase (Homo sapiens); in assay [9]; in assay [10]; in assay [11]) was “inactive” in each case. Further, the Potency result in [12], in assay [13], in assay [14] and in [15] was “inactive” each time.
Regarding `Cc1nc2ccccc2c(=O)n1-c1ccccc1Cl`, the Potency in [1] is 30 µM (active); in assay [6], 33.6 µM (active); in assay [10], 47.5 µM (active). The Potency result (in [2]; in assay [3]; in assay [16]; in assay [5]; with Aromatase (Homo sapiens); in assay [17]) was “inactive” each time. For the same molecule, the Potency entry in [11], in assay [12], in assay [13], in assay [14] and in [15] was “inactive” each time.
`O=C(Cc1ccccc1)c1ccccc1`: the Potency entry in assay [1], in [2], in [3], in assay [4], in assay [5] and in assay [8] was “inactive” throughout. For the same molecule, the Potency result (with Aromatase (Homo sapiens); in [9]; in [17]; in assay [10]; in assay [12]; in assay [18]) was “inactive” each time. Further, the Potency entry in [13], in [14] and in assay [15] was “inactive” in each case.
As for `CC[N+]1(CCOC(=O)C(O)(c2ccccc2)c2ccccc2)CCCCC1`, the Potency result in [1], in assay [2], in assay [3], in assay [4], in [7] and in [8] was “inactive” each time. Moreover, the Potency result (with Aromatase (Homo sapiens); in [9]; in assay [10]; in assay [11]; in [12]; in assay [13]) was “inactive” throughout. Besides, the Potency result in assay [14] and in assay [15] was “inactive” throughout. For the same molecule, in assay [6], the Potency was 8.41 µM (active).
`CCOC(=O)C1OC1(C)c1ccccc1` (centres undefined): the Potency entry (in [1]; in assay [2]; in assay [3]; in [4]; in assay [8]; with Aromatase (Homo sapiens)) was “inactive” throughout. The Potency entry in assay [9], in [17], in assay [10], in assay [11], in [19] and in [12] was “inactive” in each case. Besides, the Potency entry in assay [18], in assay [13], in assay [14] and in [15] was “inactive” each time.
Turning to `O=C(O)c1cc(Cl)ccc1Cl`, the Potency entry (in assay [1]; in [2]; in assay [3]; in assay [4]; in assay [8]; with Aromatase (Homo sapiens)) was “inactive” throughout. The Potency entry in assay [9], in [17], in assay [10], in assay [19], in assay [12] and in assay [18] was “inactive” each time. Also, the Potency entry in [13], in [14] and in assay [15] was “inactive” in each case.
Regarding `CCCC[P+](CC)(CCCC)CCCC` (tested in a mixture with another compound), the Potency entry (in assay [1]; in assay [2]; in assay [3]; in [4]; in assay [8]; with Aromatase (Homo sapiens)) was “inactive” throughout. The Potency entry in [9], in assay [10], in assay [11], in assay [19], in [12] and in assay [18] was “inactive” in each case. Further, the Potency entry in assay [13], in assay [14] and in [15] was “inactive” throughout.
Regarding `Cc1nnc(-c2ccccc2)c(=O)n1N`, the Potency result (in assay [1]; in assay [2]; in [3]; in [4]; in [8]; in the assay with Aromatase (Homo sapiens)) was “inactive” each time. The Potency result in [9], in [10], in assay [11], in [12], in [18] and in [13] was “inactive” throughout. Besides, the Potency result in [14] and in assay [15] was “inactive” throughout.
Take `CCCCCl`: the Potency result (in assay [1]; in assay [2]; in assay [3]; in assay [4]; in [8]; with Aromatase (Homo sapiens)) was “inactive” throughout. The Potency result in assay [9], in [17], in assay [10], in assay [11], in [12] and in assay [18] was “inactive” in each case. Besides, the Potency result in [13] and in [15] was “inactive” throughout.
`CC(C)(C#N)C(C)(C)C#N`: the Potency result (in assay [1]; in assay [2]; in [3]; in assay [4]; in assay [8]; in the assay with Aromatase (Homo sapiens)) was “inactive” throughout. Besides, the Potency entry in [9], in [10], in assay [11], in [12], in assay [18] and in [13] was “inactive” throughout. Moreover, the Potency result in assay [14] and in assay [15] was “inactive” throughout.
As to `COc1ccc2c(c1OC)C(=O)O[C@H]2[C@@H]1c2cc3c(cc2CCN1C)OCO3`, the Potency entry (in assay [1]; in assay [2]; in [3]; in assay [4]; in assay [8]; with Aromatase (Homo sapiens)) was “inactive” each time. Also, the Potency result in assay [9], in assay [10], in [11], in assay [19], in assay [12] and in [18] was “inactive” in each case. Also, the Potency result in assay [13], in [14] and in [15] was “inactive” in each case.
For `CC(C)CCON=O`, the Potency entry (in assay [1]; in assay [2]; in assay [3]; in assay [4]; in assay [8]; in the assay with Aromatase (Homo sapiens)) was “inactive” each time. Also, the Potency result in assay [9], in assay [17], in assay [10], in [11], in [19] and in assay [12] was “inactive” in each case. Moreover, the Potency result in assay [18], in assay [13] and in [15] was “inactive” each time.
`O=C(N[C@H]1CN2CCC1CC2)c1ccc2c(c1)OCCO2`: the Potency entry (in assay [1]; in assay [2]; in [3]; in assay [4]; in assay [8]; with Aromatase (Homo sapiens)) was “inactive” in each case. Also, the Potency entry in assay [9], in assay [17], in [10], in assay [11], in assay [19] and in [12] was “inactive” in each case. Also, the Potency result in [18], in [13], in assay [14] and in assay [15] was “inactive” in each case.
